Measurements: ChEMBL document CHEMBL2218924, “A broad activity screen in support of a chemogenomic map for kinase signalling research and drug discovery” (Biochem J, 2013)

How the values were obtained:
[1] = molecular target: T1, Mitogen-activated protein kinase 12 (Homo sapiens) (UniProt P53778); settings: at 1 µM
T1 sequence (whole entry): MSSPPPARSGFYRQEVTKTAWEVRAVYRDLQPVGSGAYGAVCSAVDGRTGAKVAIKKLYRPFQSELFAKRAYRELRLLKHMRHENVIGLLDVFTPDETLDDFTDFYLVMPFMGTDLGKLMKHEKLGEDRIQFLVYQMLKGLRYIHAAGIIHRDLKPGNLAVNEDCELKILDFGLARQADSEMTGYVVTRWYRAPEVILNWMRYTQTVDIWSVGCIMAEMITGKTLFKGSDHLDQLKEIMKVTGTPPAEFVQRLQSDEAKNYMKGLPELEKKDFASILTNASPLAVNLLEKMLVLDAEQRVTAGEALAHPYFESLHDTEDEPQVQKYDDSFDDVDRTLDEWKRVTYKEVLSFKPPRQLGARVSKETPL

[2] = molecular target: T1, Mitogen-activated protein kinase 12 (Homo sapiens); settings: at 10 µM
[3] = molecular target: T2, Tyrosine-protein kinase receptor TYRO3 (Homo sapiens) (UniProt Q06418); settings: at 1 µM
T2 sequence (whole entry): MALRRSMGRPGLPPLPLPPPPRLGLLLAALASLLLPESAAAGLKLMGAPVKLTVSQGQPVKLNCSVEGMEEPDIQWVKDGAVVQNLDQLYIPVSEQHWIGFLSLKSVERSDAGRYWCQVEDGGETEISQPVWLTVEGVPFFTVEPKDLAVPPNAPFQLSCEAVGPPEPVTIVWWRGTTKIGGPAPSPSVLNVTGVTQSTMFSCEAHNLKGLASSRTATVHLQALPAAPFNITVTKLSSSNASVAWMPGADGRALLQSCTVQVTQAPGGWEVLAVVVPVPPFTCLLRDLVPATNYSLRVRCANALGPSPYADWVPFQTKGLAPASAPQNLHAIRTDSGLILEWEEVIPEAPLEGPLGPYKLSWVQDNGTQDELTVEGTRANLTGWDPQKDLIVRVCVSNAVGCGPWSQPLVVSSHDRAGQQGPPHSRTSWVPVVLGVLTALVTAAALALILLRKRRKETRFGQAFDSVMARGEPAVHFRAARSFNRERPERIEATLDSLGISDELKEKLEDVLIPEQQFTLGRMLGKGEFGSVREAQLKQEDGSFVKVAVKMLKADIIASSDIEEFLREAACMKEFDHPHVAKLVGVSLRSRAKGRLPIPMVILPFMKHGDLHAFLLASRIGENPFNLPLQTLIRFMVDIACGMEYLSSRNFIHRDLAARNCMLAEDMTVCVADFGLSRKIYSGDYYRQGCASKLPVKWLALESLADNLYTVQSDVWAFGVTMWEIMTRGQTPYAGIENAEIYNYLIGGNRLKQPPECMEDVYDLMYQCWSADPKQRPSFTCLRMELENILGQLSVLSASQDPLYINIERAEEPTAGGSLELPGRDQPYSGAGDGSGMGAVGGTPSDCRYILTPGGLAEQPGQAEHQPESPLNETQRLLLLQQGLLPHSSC

[4] = molecular target: T2, Tyrosine-protein kinase receptor TYRO3 (Homo sapiens); settings: at 10 µM
[5] = molecular target: Ribosomal protein S6 kinase alpha-1 (Homo sapiens) (UniProt Q15418); settings: at 10 µM
Ribosomal protein S6 kinase alpha-1 (Homo sapiens), sequence (Q15418 whole entry): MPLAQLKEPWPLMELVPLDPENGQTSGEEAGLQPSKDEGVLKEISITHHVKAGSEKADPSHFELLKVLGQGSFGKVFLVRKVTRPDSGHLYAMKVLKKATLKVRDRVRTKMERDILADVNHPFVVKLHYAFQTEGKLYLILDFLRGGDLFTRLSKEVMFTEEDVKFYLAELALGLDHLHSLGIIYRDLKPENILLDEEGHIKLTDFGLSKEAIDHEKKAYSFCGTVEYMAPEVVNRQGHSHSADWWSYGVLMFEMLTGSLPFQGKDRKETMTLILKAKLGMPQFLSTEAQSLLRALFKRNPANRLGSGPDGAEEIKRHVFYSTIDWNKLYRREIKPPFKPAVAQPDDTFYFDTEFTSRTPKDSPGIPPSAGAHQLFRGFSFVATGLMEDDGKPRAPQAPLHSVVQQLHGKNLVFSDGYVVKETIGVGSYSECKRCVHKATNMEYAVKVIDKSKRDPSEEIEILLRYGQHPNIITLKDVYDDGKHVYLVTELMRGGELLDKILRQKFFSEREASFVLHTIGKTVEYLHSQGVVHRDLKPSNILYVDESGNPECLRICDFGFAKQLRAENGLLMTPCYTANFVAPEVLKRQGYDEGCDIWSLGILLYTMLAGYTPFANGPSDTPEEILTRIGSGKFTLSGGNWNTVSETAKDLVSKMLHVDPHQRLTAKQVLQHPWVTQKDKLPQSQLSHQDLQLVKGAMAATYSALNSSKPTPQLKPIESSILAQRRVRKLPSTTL

[6] = molecular target: Ribosomal protein S6 kinase alpha-3 (Homo sapiens) (UniProt P51812); settings: at 10 µM
Ribosomal protein S6 kinase alpha-3 (Homo sapiens), sequence (P51812 whole entry): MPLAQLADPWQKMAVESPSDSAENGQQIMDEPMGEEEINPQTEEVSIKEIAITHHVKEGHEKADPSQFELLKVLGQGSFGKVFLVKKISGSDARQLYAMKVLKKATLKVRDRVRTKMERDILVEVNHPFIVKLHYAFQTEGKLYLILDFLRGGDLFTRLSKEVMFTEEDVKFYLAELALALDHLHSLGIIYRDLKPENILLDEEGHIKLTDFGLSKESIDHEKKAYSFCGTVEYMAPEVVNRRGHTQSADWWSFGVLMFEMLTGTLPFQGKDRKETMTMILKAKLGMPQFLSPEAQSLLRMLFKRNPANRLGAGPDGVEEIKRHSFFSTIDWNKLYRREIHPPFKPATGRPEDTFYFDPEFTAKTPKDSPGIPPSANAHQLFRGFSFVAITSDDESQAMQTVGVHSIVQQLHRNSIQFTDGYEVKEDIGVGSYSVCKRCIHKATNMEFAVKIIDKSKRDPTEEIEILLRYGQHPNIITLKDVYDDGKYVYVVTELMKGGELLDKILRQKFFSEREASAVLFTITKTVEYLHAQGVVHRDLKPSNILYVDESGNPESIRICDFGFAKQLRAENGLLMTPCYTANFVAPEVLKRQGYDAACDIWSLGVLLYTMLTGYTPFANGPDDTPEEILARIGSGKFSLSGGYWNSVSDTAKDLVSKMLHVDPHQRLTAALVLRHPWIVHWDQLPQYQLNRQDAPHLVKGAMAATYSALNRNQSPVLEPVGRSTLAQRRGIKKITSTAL

[7] = molecular target: Ribosomal protein S6 kinase alpha-2 (Homo sapiens) (UniProt Q15349); settings: at 10 µM
Ribosomal protein S6 kinase alpha-2 (Homo sapiens), sequence (Q15349 whole entry): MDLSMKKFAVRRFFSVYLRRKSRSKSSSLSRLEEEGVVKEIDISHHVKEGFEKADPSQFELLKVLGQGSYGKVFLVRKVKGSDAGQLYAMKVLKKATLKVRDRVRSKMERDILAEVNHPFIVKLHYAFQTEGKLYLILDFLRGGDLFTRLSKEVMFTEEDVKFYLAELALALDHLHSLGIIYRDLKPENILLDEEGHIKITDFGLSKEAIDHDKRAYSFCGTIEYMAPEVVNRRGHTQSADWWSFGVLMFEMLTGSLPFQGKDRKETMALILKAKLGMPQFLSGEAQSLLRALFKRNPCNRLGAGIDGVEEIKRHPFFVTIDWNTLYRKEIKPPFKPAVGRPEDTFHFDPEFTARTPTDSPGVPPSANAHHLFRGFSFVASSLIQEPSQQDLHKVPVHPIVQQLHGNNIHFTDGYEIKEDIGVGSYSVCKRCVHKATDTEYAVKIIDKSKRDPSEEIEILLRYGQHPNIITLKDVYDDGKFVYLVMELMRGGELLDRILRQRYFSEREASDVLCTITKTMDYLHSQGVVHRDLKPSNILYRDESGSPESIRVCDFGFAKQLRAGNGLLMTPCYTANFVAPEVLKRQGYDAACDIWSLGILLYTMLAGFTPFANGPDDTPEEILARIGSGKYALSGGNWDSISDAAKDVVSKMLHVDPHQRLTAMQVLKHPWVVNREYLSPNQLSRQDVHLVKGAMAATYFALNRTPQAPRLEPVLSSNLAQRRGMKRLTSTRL

[8] = molecular target: T3, Serine/threonine-protein kinase Sgk1 (Homo sapiens) (UniProt O00141); settings: at 10 µM
T3 sequence (whole entry): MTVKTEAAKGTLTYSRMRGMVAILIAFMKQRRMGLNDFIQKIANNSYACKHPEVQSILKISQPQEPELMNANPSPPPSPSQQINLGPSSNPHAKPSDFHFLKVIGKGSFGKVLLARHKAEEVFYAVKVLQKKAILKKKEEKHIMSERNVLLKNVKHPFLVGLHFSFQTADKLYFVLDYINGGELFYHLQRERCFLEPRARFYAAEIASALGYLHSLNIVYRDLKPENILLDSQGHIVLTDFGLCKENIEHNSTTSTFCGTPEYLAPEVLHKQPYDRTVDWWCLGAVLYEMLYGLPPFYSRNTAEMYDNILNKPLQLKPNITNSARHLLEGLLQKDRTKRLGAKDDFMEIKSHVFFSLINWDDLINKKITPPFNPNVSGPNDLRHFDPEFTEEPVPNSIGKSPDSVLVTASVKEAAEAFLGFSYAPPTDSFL

[9] = molecular target: Ribosomal protein S6 kinase alpha-1 (Homo sapiens) (UniProt Q15418); settings: at 1 µM
[10] = molecular target: Ribosomal protein S6 kinase alpha-3 (Homo sapiens) (UniProt P51812); settings: at 1 µM
[11] = molecular target: Ribosomal protein S6 kinase alpha-2 (Homo sapiens) (UniProt Q15349); settings: at 1 µM
[12] = molecular target: Ribosomal protein S6 kinase alpha-6 (Homo sapiens) (UniProt Q9UK32); settings: at 1 µM
Ribosomal protein S6 kinase alpha-6 (Homo sapiens), sequence (Q9UK32 whole entry): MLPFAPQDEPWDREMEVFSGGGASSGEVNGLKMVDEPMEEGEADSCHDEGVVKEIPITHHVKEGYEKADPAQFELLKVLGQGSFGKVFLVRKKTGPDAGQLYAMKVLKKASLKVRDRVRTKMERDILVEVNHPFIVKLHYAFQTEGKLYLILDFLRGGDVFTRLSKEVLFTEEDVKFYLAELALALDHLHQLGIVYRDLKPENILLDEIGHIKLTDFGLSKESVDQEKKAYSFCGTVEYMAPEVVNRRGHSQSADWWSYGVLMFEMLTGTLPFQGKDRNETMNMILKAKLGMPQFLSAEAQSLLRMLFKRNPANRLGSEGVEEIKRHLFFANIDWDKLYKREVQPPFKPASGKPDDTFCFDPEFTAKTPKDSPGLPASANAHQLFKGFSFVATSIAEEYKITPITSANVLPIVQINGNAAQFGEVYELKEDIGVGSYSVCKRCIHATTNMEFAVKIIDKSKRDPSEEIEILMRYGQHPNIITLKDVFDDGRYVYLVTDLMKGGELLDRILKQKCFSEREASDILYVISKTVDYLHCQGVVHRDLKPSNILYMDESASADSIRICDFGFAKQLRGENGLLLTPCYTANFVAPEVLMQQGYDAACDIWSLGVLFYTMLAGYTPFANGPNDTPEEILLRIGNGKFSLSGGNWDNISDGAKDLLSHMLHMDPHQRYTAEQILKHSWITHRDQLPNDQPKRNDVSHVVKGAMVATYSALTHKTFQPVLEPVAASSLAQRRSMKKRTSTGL

[13] = molecular target: Ribosomal protein S6 kinase alpha-6 (Homo sapiens) (UniProt Q9UK32); settings: at 10 µM
[14] = molecular target: Mitogen-activated protein kinase 14 (Homo sapiens) (UniProt Q16539); settings: at 1 µM
Mitogen-activated protein kinase 14 (Homo sapiens), sequence (Q16539 whole entry): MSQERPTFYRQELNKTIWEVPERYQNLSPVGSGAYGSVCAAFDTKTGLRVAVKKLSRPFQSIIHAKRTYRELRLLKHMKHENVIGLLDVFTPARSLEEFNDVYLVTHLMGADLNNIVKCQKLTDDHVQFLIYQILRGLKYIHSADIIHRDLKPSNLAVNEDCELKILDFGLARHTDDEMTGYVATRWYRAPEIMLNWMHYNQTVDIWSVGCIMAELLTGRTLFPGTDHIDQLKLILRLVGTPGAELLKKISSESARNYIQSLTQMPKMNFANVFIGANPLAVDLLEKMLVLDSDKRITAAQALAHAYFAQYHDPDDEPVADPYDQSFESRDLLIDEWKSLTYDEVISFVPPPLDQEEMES

[15] = molecular target: Mitogen-activated protein kinase 14 (Homo sapiens) (UniProt Q16539); settings: at 10 µM
[16] = molecular target: Mitogen-activated protein kinase 11 (Homo sapiens) (UniProt Q15759); settings: at 1 µM
Mitogen-activated protein kinase 11 (Homo sapiens), sequence (Q15759 whole entry): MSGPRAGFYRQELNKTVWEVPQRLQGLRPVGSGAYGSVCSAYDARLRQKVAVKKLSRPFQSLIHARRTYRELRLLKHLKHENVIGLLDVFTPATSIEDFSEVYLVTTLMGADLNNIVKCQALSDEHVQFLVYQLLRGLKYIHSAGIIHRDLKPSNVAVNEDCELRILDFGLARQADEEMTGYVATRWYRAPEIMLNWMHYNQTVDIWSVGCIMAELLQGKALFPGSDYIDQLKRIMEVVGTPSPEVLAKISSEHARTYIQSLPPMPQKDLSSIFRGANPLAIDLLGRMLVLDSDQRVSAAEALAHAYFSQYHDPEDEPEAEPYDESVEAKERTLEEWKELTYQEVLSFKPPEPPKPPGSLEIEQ

[17] = molecular target: Mitogen-activated protein kinase 11 (Homo sapiens) (UniProt Q15759); settings: at 10 µM
[18] = molecular target: T3, Serine/threonine-protein kinase Sgk1 (Homo sapiens); settings: at 1 µM
[19] = molecular target: T4, Mitogen-activated protein kinase 13 (Homo sapiens) (UniProt O15264); settings: at 10 µM
T4 sequence (whole entry): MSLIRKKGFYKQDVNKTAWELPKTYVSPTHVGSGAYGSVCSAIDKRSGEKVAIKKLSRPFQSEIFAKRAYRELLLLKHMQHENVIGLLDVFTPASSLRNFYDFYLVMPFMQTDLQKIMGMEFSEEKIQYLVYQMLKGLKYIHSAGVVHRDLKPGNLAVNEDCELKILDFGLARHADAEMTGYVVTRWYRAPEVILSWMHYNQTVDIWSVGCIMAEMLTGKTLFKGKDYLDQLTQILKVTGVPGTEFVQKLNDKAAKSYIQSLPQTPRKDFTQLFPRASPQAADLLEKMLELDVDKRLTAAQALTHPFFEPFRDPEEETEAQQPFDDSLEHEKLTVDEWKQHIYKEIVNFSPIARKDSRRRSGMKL

## O=C1c2ccccc2-[n+]2ccc3c([nH]c4ccccc43)c21
[1]
  residual activity: 89%
[2]
  residual activity: 100%

## COc1ccc2c(c[n+](C)c3c4cc5c(cc4ccc23)OCO5)c1OC
[3]
  residual activity: 89%
[4]
  residual activity: 79%
[5]
  residual activity: 92%
[6]
  residual activity: 91%
[7]
  residual activity: 93%
[2]
  residual activity: 94%
[8]
  residual activity: 85%

## O=c1cc(N2CCNCC2)oc2c(-c3ccccc3)cccc12
[1]
  residual activity: 92%
[2]
  residual activity: 105%

## Cn1cnc2cc3c(Nc4cccc(Br)c4)ncnc3cc21
[1]
  residual activity: 104%
[2]
  residual activity: 89%

## COc1cc(OC)c(/C=C2\C(=O)Nc3ccccc32)c(OC)c1
[9]
  residual activity: 102%
[5]
  residual activity: 101%
[10]
  residual activity: 63%
[6]
  residual activity: 57%
[11]
  residual activity: 96%
[7]
  residual activity: 97%
[12]
  residual activity: 103%
[13]
  residual activity: 95%
[14]
  residual activity: 89%
[15]
  residual activity: 85%
[16]
  residual activity: 99%
[17]
  residual activity: 92%
[1]
  residual activity: 97%
[2]
  residual activity: 96%
[18]
  residual activity: 82%
[8]
  residual activity: 86%

## CO[C@H]1[C@@H](OC)C[C@H](C)[C@@H](OC)C2=CC(=O)C=C(NC(=O)/C(C)=C/C=C/[C@H](OC)[C@@H](OC(N)=O)/C(C)=C/[C@@H]1C)C2=O
[14]
  residual activity: 95%
[15]
  residual activity: 106%
[1]
  residual activity: 110%
[2]
  residual activity: 99%

## c1cc(-c2cnn3cc(-c4ccc(OCCN5CCCCC5)cc4)cnc23)ccn1
[3]
  residual activity: 104%
[4]
  residual activity: 67%
[5]
  residual activity: 74%
[10]
  residual activity: 46%
[6]
  residual activity: 28%
[7]
  residual activity: 50%
[12]
  residual activity: 68%
[13]
  residual activity: 63%
[8]
  residual activity: 66%

## O=c1[nH]c2ccccc2n1C1CCN(Cc2ccc(-c3nc4cc5[nH]cnc5cc4nc3-c3ccccc3)cc2)CC1
[3]
  residual activity: 91%
[4]
  residual activity: 91%
[9]
  residual activity: 117%
[5]
  residual activity: 84%
[10]
  residual activity: 68%
[6]
  residual activity: 35%
[11]
  residual activity: 108%
[7]
  residual activity: 93%
[12]
  residual activity: 106%
[13]
  residual activity: 109%
[14]
  residual activity: 75%
[15]
  residual activity: 113%
[16]
  residual activity: 100%
[17]
  residual activity: 103%
[1]
  residual activity: 108%
[2]
  residual activity: 82%
[19]
  residual activity: 91%
[18]
  residual activity: 106%
[8]
  residual activity: 68%

## O=C(O)/C=C/c1cc(Br)c(Br)c(Br)c1Br
[1]
  residual activity: 110%
[2]
  residual activity: 90%

## COc1cc2ncnc(N3CCN(C(=O)Nc4ccc(Oc5ccccc5)cc4)CC3)c2cc1OC
[1]
  residual activity: 93%
[2]
  residual activity: 99%

## c1ccc(-c2n[nH]cc2-c2ccnc3ccccc23)nc1
[1]
  residual activity: 101%

## CC(C)[C@H](CO)Nc1nc(Nc2cccc(Cl)c2)c2ncn(C(C)C)c2n1
[3]
  residual activity: 85%
[4]
  residual activity: 78%
[9]
  residual activity: 77%
[5]
  residual activity: 19%
[10]
  residual activity: 62%
[6]
  residual activity: 15%
[11]
  residual activity: 75%
[7]
  residual activity: 21%
[12]
  residual activity: 40%
[13]
  residual activity: 24%
[14]
  residual activity: 88%
[15]
  residual activity: 80%
[16]
  residual activity: 101%
[17]
  residual activity: 96%
[2]
  residual activity: 98%
